# Earlier results in PubChem BioAssay AID977610.
# Among all 3,600 compounds or so, about 3,600 (100%) were called active. The limit is not given here; nearly all actives have Ki up to about 18000 µM. So high a share suggests a set chosen from earlier hits. This is one part of the list. Numbered stars: 1 amine (or outer) side, 2 acyl side, 3 side chain; on linkers, the order of the positions; unused ones are H or OH. Square brackets hold non-standard residues; d marks the D form. Peptide text beside a SMILES is read from it. * marks the point of attachment. Orn(CH(NH2)2) = NC(N)NCCC[C@H](N)C(=O)O; X2 = O=C([C@H]1CCC[C@@H]1N[*:1])[*:2]; X1 = N[C@H]1CNC[C@@H]1C(=O)*; β3hL = CC(C)C[C@H](N)CC(=O)O
# Assay: PubChem AID 977610
# Conditions: PDB protein-ligand complexes, literature Ki
smiles,measurement,setting,value
Nc1ncnc2c1ncn2[C@@H]1O[C@H](CO[P+](O)(O)O[P+](O)(O)O[P+](O)(O)O)[C@@H](O)[C@H]1O,Ki,"protein: 6-phosphofructokinase isozyme 2, PDB entry 3umo",129 µM (active)
same,Ki,"protein: 6-phosphofructokinase isozyme 2, PDB entry 3ump",1030 µM (active)
Nc1ncnc2c1ncn2[C@@H]1O[C@H](CO[P+](O)(O)O[P+](O)(O)N[P+](O)(O)O)[C@@H](O)[C@H]1O,Ki,"protein: ATP-BINDING CASSETTE SUB-FAMILY B MEMBER 10, PDB entry 4ayw",100 µM (active)
Nc1ncnc2c1ncn2[C@@H]1O[C@H](COP(=O)(O)OP(=O)(O)NP(=O)(O)O)[C@@H](O)[C@H]1O,Ki,"protein: Lipid A export ATP-binding/permease protein msbA, PDB entry 3B5Y",10 µM (active)
Nc1ncnc2c1ncn2[C@@H]1O[C@H](COS(=O)(=O)NC(=O)[C@@H](N)CO)[C@@H](O)[C@H]1O,Ki,"protein: Threonine--tRNA ligase, mitochondrial, PDB entry 4eo4",0.45 µM (active)
Nc1ncnc2c1ncn2[C@@H]1O[C@H](CO[P+](O)(O)OCC=CCC[C@@H]2SC[C@@H]3NC(=O)N[C@@H]32)[C@@H](O)[C@H]1O,Ki,"protein: Biotin-[acetyl-CoA-carboxylase] ligase, PDB entry 4dq2",0.03 µM (active)
Nc1ncnc2c1ncn2[C@@H]1O[C@H](CO[P+](O)(O)O[P+](O)(O)C[P+](O)(O)O)[C@@H](O)[C@H]1O,Ki,"protein: ATP-BINDING CASSETTE SUB-FAMILY B MEMBER 10, PDB entry 4ayx",200 µM (active)
same,Ki,"protein: ATP-BINDING CASSETTE SUB-FAMILY B MEMBER 10 MITOCHONDRIAL, PDB entry 4ayt",200 µM (active)
Nc1ncnc2c1ncn2[C@@H]1O[C@H](CO[P+](O)(O)O)[C@@H](O)[C@H]1O[P+](O)(O)O,Ki,"protein: Aspartate-semialdehyde dehydrogenase ASADH, PDB entry 4r3w",1000 µM (active)
Cc1ccc2oc(=O)n(CCCCn3cc(CCCCC[C@@H]4SC[C@@H]5NC(=O)N[C@@H]54)nn3)c2c1,Ki,"protein: Biotin ligase, PDB entry 3v7s",0.09 µM (active)
CC1(C)O[C@@H]2[C@H](O1)[C@@H](Cn1cc(CCCCC[C@@H]3SC[C@@H]4NC(=O)N[C@@H]43)nn1)O[C@H]2n1cnc2c(N)ncnc21,Ki,"protein: Biotin ligase, PDB entry 3v7c",1.83 µM (active)
O[C@@H]1[C@H](O)[C@@H](CO[P+](O)(O)O)O[C@H]1n1cnc2c(-c3ccc4ccccc4c3)ncnc21,Ki,"protein: 2'-deoxynucleoside 5'-phosphate N-hydrolase 1 DNPH1, PDB entry 4p5e",2.8 µM (active)
same,Ki,"protein: 2'-deoxynucleoside 5'-phosphate N-hydrolase 1 DNPH1, PDB entry 4p5d",1.5 µM (active)
O=C(N[C@@H](CCCCNC(=O)c1ccc(I)cc1)C(=O)O)N[C@@H](Cc1ccncc1)C(=O)O,Ki,"protein: Glutamate carboxypeptidase 2 GCPII, PDB entry 4oc4",0.105 µM (active)
O=C(N[C@@H](CCCCNC(=O)c1ccc(I)cc1)C(=O)O)N[C@@H](C[C@H]1CO1)C(=O)O,Ki,"protein: Glutamate carboxypeptidase 2 GCPII, PDB entry 4oc1",0.254 µM (active)
O=C(N[C@@H](CCCCNC(=O)c1ccc(I)cc1)C(=O)O)N[C@H](C(=O)O)c1ccc(O)cc1,Ki,"protein: Glutamate carboxypeptidase 2 GCPII, PDB entry 4oc5",0.085 µM (active)
O=C(N[C@@H](CCCCNC(=O)c1ccc(I)cc1)C(=O)O)N[C@@H](Cc1ccco1)C(=O)O,Ki,"protein: Glutamate carboxypeptidase 2 GCPII, PDB entry 4oc3",0.0053 µM (active)
O=C(N[C@@H](CCCCNC(=O)c1ccc(I)cc1)C(=O)O)NC1(C(=O)O)CC1,Ki,"protein: Glutamate carboxypeptidase 2 GCPII, PDB entry 4oc0",0.318 µM (active)
C#CC[C@H](NC(=O)N[C@@H](CCCCNC(=O)c1ccc(I)cc1)C(=O)O)C(=O)O,Ki,"protein: Glutamate carboxypeptidase 2 GCPII, PDB entry 4oc2",0.0053 µM (active)
CC(C)C[C@@H](CC(=O)NCC(=O)N[C@@H](CC(=O)O)C(=O)N[C@@H](C)C(=O)N[C@@H](Cc1ccccc1)C(=O)N[C@@H](CC(N)=O)C(=O)N[C@@H](CCCNC(N)N)C(N)=O)NC(=O)[C@H](CCCCN)NC(=O)[C@H]1CCC[C@@H]1NC(=O)[C@H](CC(C)C)NC(=O)[C@H]1CCC[C@@H]1NC(=O)[C@H](CCCNC(N)N)NC(=O)[C@H]1CCC[C@@H]1NC(=O)[C@H](C)NC(=O)[C@H]1CNC[C@@H]1N (X1-A[X2][Orn(CH(NH2)2)][X2]L[X2]K[β3hL]GDAFN[Orn(CH(NH2)2)]-NH2),Ki,"protein: Apoptosis regulator Bcl-XL, PDB entry 3fdm",0.002 µM (active)
CSCC[C@H](NC(=O)[C@H](CC(C)C)NC(=O)CNC(=O)[C@H](Cc1ccccc1)NC(=O)[C@H](Cc1ccccc1)NC(=O)[C@H](CCC(N)=O)NC(=O)[C@H](CCC(N)=O)NC(=O)[C@@H]1CCCN1C(=O)[C@H](CCCCN)NC(=O)[C@@H]1CCCN1C(=O)[C@@H](N)CCCNC(N)N)C(=O)O,Ki,"protein: Substance-P receptor, PDB entry 2ks9",9020 µM (active)
same,Ki,"protein: Substance-P receptor, PDB entry 2ksa",871 µM (active)
same,Ki,"protein: Substance-P receptor, PDB entry 2ksb",754 µM (active)
CC[C@H](C)[C@H](NC(=O)[C@H](CCCCN)NC(=O)[C@@H]1CCCN1C(=O)[C@@H](N)CCCNC(N)N)C(=O)N1CCC[C@H]1C(=O)N1CCC[C@H]1C(=O)O (H-[Orn(CH(NH2)2)]PKIPP-OH),Ki,"protein: ANGIOTENSIN-CONVERTING ENZYME, ANCE, PDB entry 4aa2",107 µM (active)
CSCC[C@H](NC(=O)[C@H](CC(C)C)NC(=O)[C@H](CC(C)C)NC(=O)[C@@H]1CCCN1C(=O)[C@@H](N)Cc1cnc[nH]1)C(=O)N[C@@H](CCCNC(N)N)C(=O)N[C@@H](CC(C)C)C(=O)N[C@@H](CC(C)C)C(=O)N[C@@H](Cc1cnc[nH]1)C(=O)N[C@@H](Cc1cnc[nH]1)C(=O)N1CCC[C@H]1C(=O)N[C@@H](CO)C(=O)O (H-HPLLM[Orn(CH(NH2)2)]LLHHPS-OH),Ki,"protein: Estrogen receptor beta, PDB entry 4j26",3.64 µM (active)
